Test results as given in PubChem BioAssay (EPA / NIEHS).
Several values for one entry are separate records, joined by “and”; a condition that tells them apart may be missing. Equal values may be shown once. Inconclusive results are not listed. The source holds several records for some structures; these can differ, active in one and inactive in another. Activity calls are given as the source filed them. Rule for the calls: active = hit-call score of the fitted dose curve at least 0.9, where 1 is the maximum; inconclusive = response in the unintended direction; inactive = score below 0.9.

What follows are compounds tested against Cellular tumor antigen p53 (Homo sapiens) (UniProt P04637) (assay: TOX21_p53_BLA_p2_ratio: Tox21 HCT-116 p53 Agonism Beta-lactamase Assay, Ratio, Phase 2 (AID 2283592)).
Excerpt: TOX21_p53_BLA_p2 is a cell-based, single-readout assay that uses HCT116, a human intestinal cell line, […] in a 1536-well plate.TOX21_p53_BLA_p2_ratio is an assay readout measuring reporter gene via receptor activity and designed using inducible reporter (beta lactamase induction) detected with GAL4 b-lactamase reporter gene. The signal is derived from the ratio of cleaved (ch2) to uncleaved (ch1) reporter gene substrate used as the measure of target activity.Data from the assay component TOX21_p53_BLA_p2_ratio was analyzed into 1 assay endpoint. This assay endpoint, TOX21_p53_BLA_p2_ratio, was analyzed in the positive analysis fitting direction relative to DMSO as the negative control and baseline of activity. Using a type of inducible reporter, gain-of-signal activity can be used to understand changes in the reporter gene as they relate to the gene TP53. Furthermore, this assay endpoint can be referred to as a primary readout, because this assay has produced multiple assay endpoints and this ratio serves a reporter gene function to understand target activity. To generalize the intended target to other relatable targets, this assay endpoint is annotated to the DNA binding intended target family, where the subfamily is tumor suppressor.
Thawing Method: Place 14 mL of pre-warmed thaw medium into a 15 mL of conical tub. Remove the vial of cells to be thawed from liquid nitrogen and thaw rapidly by placing at 37C in a water bath with gentle agitation for 1-2 minutes. Decontaminate the vial by wiping with 70% ethanol before opening in a biological safety cabinet. Transfer the vial contents drop-wise into 14 mL of thaw medium in a sterile 15-mL conical tub. Centrifuge cells at 900 rpm for 4 minutes and resuspend in thaw medium. Transfer contents to the T75 tissue culture flask containing Thaw Medium and place flask in a humidified 37C/5% CO2 incubator. Switch to growth medium at first passage.Propagation Method: Aspirate medium, rinse once in DPBS, add 0.25% Trypsin/EDTA and swirl to coat the cell evenly. Add an equal volume of Growth Medium to inactivate Trypsin after 2-3 minutes incubation at 37C. Centrifuge cells at 900 rpm for 4 minutes and resuspend in growth medium. Cell should be passage or fed at least twice a week.Assay Protocol: Harvest cells from culture in growth medium and resuspend in assay medium. 2.2 Dispense 4000 cells/5 uL/well into 1536-well black/clear bottom plates using a Multidrop dispenser. After the cells were incubated at 37C for 5 hours, 23 nL of compounds dissolved in DMSO were transferred to the assay plate by a PinTool resulting in a 217-fold dilution. Incubate the plates for 16 hours at 37C, 5% CO2. Add 1 uL of 6X LiveBLAzer FRET B/G (CCF4-AM) Substrate Mixture to each well using a BioRAPTR dispenser and incubate the plates at room temperature for 2 hours. Measure fluorescence intensity at 460 and 530 nm emission and 405 nm excitation by an Envision detector. Data is expressed as the ratio of 460nm/530nm emissions. Add 4 uL of Cell-titer Glo to each well using BioRAPTR and incubate the plates at room temperature for 2 hours. Measure fluorescence intensity by a VewLux plate reader.

Chain of Cellular tumor antigen p53 (Homo sapiens) (P04637 whole entry, looked up, the tested form may be a part): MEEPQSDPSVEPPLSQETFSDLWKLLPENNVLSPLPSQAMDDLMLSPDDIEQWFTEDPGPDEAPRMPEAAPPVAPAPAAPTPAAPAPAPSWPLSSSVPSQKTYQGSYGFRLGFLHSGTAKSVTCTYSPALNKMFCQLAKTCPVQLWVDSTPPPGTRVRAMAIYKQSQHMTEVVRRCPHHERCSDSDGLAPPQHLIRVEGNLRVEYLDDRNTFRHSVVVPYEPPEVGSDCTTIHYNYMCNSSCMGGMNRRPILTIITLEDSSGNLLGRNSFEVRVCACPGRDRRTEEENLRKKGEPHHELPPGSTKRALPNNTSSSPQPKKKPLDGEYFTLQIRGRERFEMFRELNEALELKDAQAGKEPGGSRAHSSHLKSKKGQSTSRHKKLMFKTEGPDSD

Compound | outcome | AC50
CC1(C)C(C(=O)OC(C#N)c2cccc(Oc3ccccc3)c2)C1(C)C (stereo not given) | inactive | 
CN/C(=N\[N+](=O)[O-])NCc1cnc(Cl)s1 | inactive | 
CCCN(CC)CC1COC2(CCC(C(C)(C)C)CC2)O1 (stereo not given) | inactive | 
O=C1C2CC=CCC2C(=O)N1SC(Cl)(Cl)Cl (stereo not given) | inactive | 4.12 µM (active) and 7.62 µM (active)
COC(=O)NS(=O)(=O)c1ccc(N)cc1 | inactive | 
CC(C)N1C(=O)N(c2ccccc2)CSC1=NC(C)(C)C | inactive | 
Nc1c(Cl)c(Cl)nc(C(=O)O)c1Cl |  | 75.6 µM (active)
CCOc1nc(C(Cl)(Cl)Cl)ns1 | inactive | 
COc1cc(Cl)c(OC)cc1Cl | inactive | 
CC(C)C1(C)N=C(c2ncccc2C(=O)O)NC1=O (stereo not given) | inactive | 
CNC(=O)Oc1cccc2ccccc12 | inactive | 
CC(C)NC(=O)N1CC(=O)N(c2cc(Cl)cc(Cl)c2)C1=O | inactive | 
CCC(C)n1c(=O)[nH]c(C)c(Br)c1=O (stereo not given) | inactive | 
COC(=O)NC(=S)Nc1ccccc1NC(=S)NC(=O)OC | inactive | 
CCOC(=O)C(C)OC(=O)c1cc(Oc2ccc(C(F)(F)F)cc2Cl)ccc1[N+](=O)[O-] (stereo not given) | inactive | 
CC1(C)CCC(=Cc2ccc(Cl)cc2)C1(O)Cn1cncn1 (stereo not given) | inactive | 
CNC(=O)N(C)c1nnc(C(C)(C)C)s1 | inactive | 
COP(=S)(OC)Oc1ccc([N+](=O)[O-])c(C)c1 | inactive | 
Cc1cc(C)nc(Nc2ccccc2)n1 | inactive | 

Compound | outcome | AC50
CCCCC(O)(Cn1cncn1)c1ccc(Cl)cc1Cl (stereo not given) | inactive | 
N#Cc1c[nH]cc1-c1cccc2c1OC(F)(F)O2 |  | 7.61 µM (active)
CC1(C)C(C=C(Cl)Cl)C1C(=O)OC(C#N)c1cccc(Oc2ccccc2)c1 (stereo not given) | inactive | 
CC(C)Oc1cccc(NC(=O)c2ccccc2C(F)(F)F)c1 | inactive | 
Cc1c(COC(=O)[C@@H]2[C@H](/C=C(\Cl)C(F)(F)F)C2(C)C)cccc1-c1ccccc1 | inactive | 
CCN(CC)c1nc(C)cc(OP(=S)(OC)OC)n1 | inactive | 
COC(=O)c1c(C(F)F)nc(C(F)(F)F)c(C2=NCCS2)c1CC(C)C | inactive | 
C=C(C)CN(CC)c1c([N+](=O)[O-])cc(C(F)(F)F)cc1[N+](=O)[O-] | inactive | 
O=C(Nc1ccccc1-c1ccc(Cl)cc1)c1cccnc1Cl | inactive | 
CC(C)Nc1nc(Cl)nc(NC(C)C)n1 | inactive | 
CN=C=S | inactive | 
CCOP(=O)(OCC)Oc1nc(Cl)c(Cl)cc1Cl | inactive | 
Nc1cnn(-c2ccccc2)c(=O)c1Cl | inactive | 
CCCCC(C#N)(Cn1cncn1)c1ccc(Cl)cc1 (stereo not given) | inactive | 
CC(C)(C)C(=O)C(Oc1ccc(Cl)cc1)n1cncn1 (stereo not given) | inactive | 
C=CCOC(=O)C(C)(C)OC(=O)c1cc(-n2c(=O)cc(C(F)(F)F)n(C)c2=O)ccc1Cl | inactive | 
OC(c1ccc(Cl)cc1)(c1ccc(Cl)cc1)C(Cl)(Cl)Cl | inactive | 
CC(C)N1C(=O)c2ccccc2NS1(=O)=O | inactive | 
Cn1c(-c2ccccc2)cc(-c2ccccc2)[n+]1C | inactive | 24.2 µM (active)
